From PubChem BioAssay
The list is not random: actives were taken first. Their share in the collection is about 1.3%.
Neddylation inh: cullin neddylation inhibition; inhibition, % at 25 µM; P61081+Q13564; TR-FRET cullin neddylation, biochemical; AID 651699; 0.58% of 360,000 active; in the data active means inhibition above about 36%
PKA-R2B activ: PKA-R2B complex activation. P22694+P31323. PKA-R2B holoenzyme dissociation, Cy5-IP20 fluorescence polarization; R2B truncated from residue 108, S112A mutant; 0% DMSO only, 100% 113 µM cGMP. activation, % at 11.4 µM. 0.079% of 340,000 active. AID 504700;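 active means activation above a cutoff set at the mean over all compounds plus 3 SD, cut at about 18% in these data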;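 further: higher means more holoenzyme dissociation and a rise in polarization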
PKA-R1A act: PKA-R1A complex activation; P00514+P68181; PKA-R1A dissociation, Cy5-IP20 fluorescence polarization; scaled: DMSO 0%, 113 µM cGMP 100%; activation, % at 11.4 µM; 0.083% of 340,000 active; AID 504707;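 active means percent activation above the mean of all tested compounds plus 3 SD, cut at about 19% in these data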;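 further: higher means more PKAc released from R1A so a rise in polarization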
Rpn11 inh: inhibitors of human proteasome Rpn11; 0.59% of 360,000 active; AID 588493; human 26S proteasome, Ub4-pepOG fluorescence polarization; 20S core pre-blocked with epoxomicin; calls only at 20 µM;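 active means inhibition at 20 µM, scaled to each plate's controls, above about 33%, limit read from the data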
Neddyl inh conf: confirmation of human cullin neddylation inhibitors; shares compounds with Neddylation inh; TR-FRET cullin neddylation biochemical assay; calls only at 25 µM; 13% of 1,800 active; in the data active means inhibition above about 40%;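 further: neddylation substrate is the cullin 1 ring ligase complex with SKP2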
Active calls of the source: *; i = inactive; . = no result given; + = active, no number.

SMILES	Neddylation inh	PKA-R2B activ	PKA-R1A act	Rpn11 inh	Neddyl inh conf
CCOc1ccc(C(c2c(C)[nH][nH]c2=O)c2c(C)[nH][nH]c2=O)cc1OC	4	1	-2	i	.
COc1ccc(CCNC(=O)c2cc3c(=O)n4ccccc4nc3n(CCN3CCOCC3)c2=N)cc1	40*	0	0	i	i
O=C(N/N=C/c1ccc(F)cc1)c1cc(-c2ccco2)nc2ccccc12	43*	4	3	i	.
COc1cccc2cc(C(=O)NCCN3CCOCC3)oc12	40*	7	0	i	i
COc1cccc(/C=C/C(=O)OCC(=O)NCCC2=CCCCC2)c1OC	41*	-5	-21	i	i
CCCc1cc(=O)oc2cc(OCC(=O)NCc3cccs3)ccc12	29	-6	-5	i	.
COc1cc(-c2ccc3oc(-c4ccsc4)cc(=O)c3c2)cc(OC)c1OC	22	-3	3	i	.
Cc1cc(-n2ccnc2)n2c(nc3ccccc32)c1C#N	43*	-13	-6	i	i
CCOc1ccc2[nH]c(=O)c(CN(CCO)C(=O)CC)cc2c1	40*	-4	-9	i	+
COc1cc(C=Nc2cccc(C)c2)c(O)c([N+](=O)[O-])c1	-48	4	6	+	.
CCC(C)NC(=O)c1c(N)n(/N=C/c2ccccn2)c2nc3ccccc3nc12 (stereo not drawn)	46*	-8	1	i	i
Cc1cccc(C(=O)Oc2ccc(/C=N/NC(=O)c3ccncc3)cc2)c1	40*	-1	-7	i	i
CCCn1c(N)c(N(CCOC)C(=O)Cc2ccc(S(=O)(=O)N3CCOCC3)s2)c(=O)[nH]c1=O	14	-9	-6	i	.
COc1cccc(C(c2c(NC(=O)c3ccco3)sc(C)c2C)N2CCOCC2)c1 (stereo not drawn)	43*	-4	-11	i	.
O=C(C[n+]1ccc(/C=C/c2ccccc2)cc1)c1ccc2c(c1)OCCO2	-9	-1	-5	i	.
CC1CCC(NC(=O)CCS(=O)(=O)c2ccc3c(c2)CCN3C(=O)C2CC2)CC1 (stereo not drawn)	-1	1	-3	i	.
Cc1ccccc1OCC(=O)NNC(=O)CSc1nc(N)cc(N)n1	0	-6	-11	i	.
COc1ccccc1-n1c(-c2ccc(NS(C)(=O)=O)cc2)n[nH]c1=S	41*	-3	4	i	i
COc1ccc2[nH]c(=O)c(CN(Cc3nnnn3Cc3ccccc3)CC3CCCO3)cc2c1 (stereo not drawn)	46*	-11	-13	i	i
CC(Oc1ccc(Cl)cc1Cl)c1ccn[nH]1 (stereo not drawn)	4	-17	-12	i	.
CN(CC(=O)Nc1ccc(N2CCOCC2)cc1)CC(=O)Nc1ccccc1C#N	0	4	11	i	.
CCN(CC)CCCN(Cc1cc2cc3c(cc2[nH]c1=O)OCO3)C(=S)NCCCN(C)C	44*	4	1	i	i
CSc1ccccc1-c1nc(-c2ccncc2)no1	-129	-16	-8	i	.
O=C(CSc1nc2ccccc2s1)CSc1nc2ccccc2s1	-9	-1	-19	i	.
Cc1csc2ncc(C(=O)NCc3ccco3)c(=O)n12	43*	-2	-6	i	i
SMILES	Neddylation inh	PKA-R2B activ	PKA-R1A act	Rpn11 inh	Neddyl inh conf
CC(=O)N1CCN(C(=O)COC(=O)c2ccc(S(C)(=O)=O)cc2)CC1	-4	-11	0	i	.
CC(Oc1ccccc1)C(=O)Nc1cccc(-c2nc3ccccc3[nH]2)c1 (stereo not drawn)	39*	4	-1	i	i
Cc1nc(=S)c2ccccc2[nH]1	-72	0	-10	i	.
Cc1[nH]c(=O)sc1C(=O)NCc1ccc([N+](=O)[O-])cc1	4	.	.	i	.
COc1cccc(N(C(=O)c2snc(C(N)=O)c2N)C(C(=O)NCC2CCCO2)c2ccc3ncccc3c2)c1 (stereo not drawn)	45*	-9	-3	i	+
Cc1c(C(=O)Nc2nc(-c3ccccn3)cs2)oc2ccccc12	24	3	3	+	.
